Compound activity as filed in PubChem BioAssay.
SARS PLpro yeast: blocks SARS-CoV papain-like protease in a yeast assay | Potency, µM (titrated, usually from 32.9 µM), usual class: activators | 0.19% of 330,000 active | S. cerevisiae expressing SARS-CoV PLpro, growth rescue; calls by dose curve; note: nearly all actives have a fitted effect of over 55% in size
Pf growth 48h: P. falciparum growth inhibition at 48 hours (one generation); P. falciparum luciferase growth in erythrocytes, 48 h; Potency, µM (top dose mostly 28.7 µM), hits mostly inhibitors; 5.9% of 310,000 active
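Cell-based growth assay: transgenic P. falciparum expressing firefly luciferase, cultured in red cells within RPMI 1640 containing 0.5% w/v Albumax, 24 mM bicarbonate and gentamycin. A drop in luciferase activity indicates inhibition.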
HCV inhibitor: inhibitors of hepatitis C virus infection | Huh7.5.1 HCVcc-Cre infection, luciferase reporter, 44 h | 3.4% of 340,000 active | Potency, µM (series often up to 41.8 µM), most hits filed as inhibitors
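Cells seeded at 1,000/well and cultured 4 h, then compounds added followed by HCVcc-Cre virus (~0.5 moi). After 44 h further culture, luciferase substrate was added, plates held 15 min at room temperature, and luminescence read for 15 sec.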
Sm TGR block: S. mansoni TGR enzyme inhibition; Q962Y6; AID 485364; 3% of 360,000 active; Potency, µM (top dose mostly 114 µM), most hits filed as inhibitors; purified TGR, DTNB reduction, TNB absorbance 405 nm; note: nearly all actives have a fitted effect of over 60% in size
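Kinetic colorimetric format: TGR-catalysed, NADPH-driven DTNB reduction monitored via TNB absorbance. Enzyme dispensed at 20 nM; compound exposure 15 min at room temperature before reaction start.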
HCMV inh: blocks human cytomegalovirus replication; HFF cells, HCMV-luciferase reporter, 72 h; stronger effect = lower value; activity change, negative = inhibition, % at 57.5 µM; 4.5% of 410,000 active; AID 1259415; in the data active = activity change below about -60%; inconclusive = no clear call, values can overlap the other calls; inactive = above about -39%
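Cell-based, HFFs, 1000 cells/well, 16 h 37C; cpds in DMSO + HCMV-luc, MOI 1 PFU/cell; 72 h 37C; OneGlo luminescence after 5 min RT; norm. to buffer vs Salinomycin 10uM.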
Pf growth 96h: P. falciparum growth inhibition at 96 hour, primary screen for plastid delayed-death inhibitors | P. falciparum luciferase reporter growth, 96 h | Potency, µM (titrated, usually from 28.7 µM), usual class: inhibitors | 6.9% of 320,000 active
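Infected RBCs, 2% Hct / 0.05% parasitemia final; luciferase-reporter P. falciparum; cpd 96 h, 37 C, 5% CO2; luciferase detection reagent; luminescence.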
A number is an active result; ! = not active in a repeat; [ ] = another dose, or the depositor's remark. Sampled rows, rich in hits. Any-hit rate of the full collection: about 15%. Unless noted, calls come from the whole dose curve; as a rule, active = well fitted curve in the direction sought with a large enough effect; inconclusive = small, poorly fitted or top-dose-only effect, or another doubt; inactive = no such curve, though single readings can be large; an effect the other way counts as inactive or inconclusive.

How did CCOC(=O)/C(C#N)=C/c1cc2ccccc2nc1N1CCCCC1 do in these assays?
SARS PLpro yeast: inactive; Pf growth 48h: inactive; HCV inhibitor: inconclusive; Sm TGR block: inactive; HCMV inh: inactive; Pf growth 96h: inactive

Results for Cc1ccc(OCC(=O)Nc2cccc(S(=O)(=O)N3CCCC3)c2)cc1C ?
HCMV inh: inactive

Results for Cc1ccc2[nH]c(C(=O)N3CCN(C(c4ccccc4)c4ccccc4)CC3)cc2c1 ?
SARS PLpro yeast: inactive; Pf growth 48h: 2.62µM; HCV inhibitor: inactive; Sm TGR block: inactive; HCMV inh: inactive; Pf growth 96h: inconclusive

Results for O=C(NC(c1ccccc1)c1cnccn1)C1CCN(CCOc2ccc(Cl)cc2Cl)CC1 (stereo not drawn) ?
HCMV inh: inactive

What do the screens show for `CC1CCC(NC(=O)C2COc3ccccc3O2)CC1` (stereo not drawn)?
SARS PLpro yeast: inactive; Pf growth 48h: inactive; HCV inhibitor: inactive; Sm TGR block: inconclusive; HCMV inh: inactive; Pf growth 96h: inactive

Results for CCc1nonc1NC(=O)c1oc2ccccc2c1C ?
SARS PLpro yeast: inactive; Pf growth 48h: 9.3µM; HCV inhibitor: inactive; Sm TGR block: inactive; HCMV inh: inactive; Pf growth 96h: inconclusive

Results for Cc1cccc(C)c1NC(=O)C(c1ccnc2ccccc12)N1CCN(CCN(C)C)CC1 (stereo not drawn) ?
HCMV inh: inactive

How did Cc1cccc(-n2c(O)c(C=Nc3cc(O)ccc3C)c3ccccc3c2=O)n1 do in these assays?
SARS PLpro yeast: inactive; Pf growth 48h: inconclusive; HCV inhibitor: inactive; Sm TGR block: inactive; HCMV inh: inconclusive; Pf growth 96h: inconclusive

How did COC(=O)C1=C(C)NC(=O)C1(NC(=O)c1ccc(Cl)cc1)C(F)(F)F (stereo not drawn) do in these assays?
Sm TGR block: inactive; HCMV inh: inactive

Results for CCc1ccc(N=C2N=C(N)c3ccccc32)cc1 ?
SARS PLpro yeast: inactive; HCV inhibitor: inactive; Sm TGR block: inactive; HCMV inh: inactive; Pf growth 96h: inactive

Results for NC(=O)Nn1c(CCC(=O)O)ccc1-c1ccc(F)cc1 ?
SARS PLpro yeast: inconclusive; Pf growth 48h: inactive; HCV inhibitor: inactive; Sm TGR block: 50µM; HCMV inh: -93; Pf growth 96h: inactive

How did Cc1c(CCOC(=O)c2ccc(Cl)cc2Cl)sc[n+]1CC(=O)c1ccccc1 do in these assays?
SARS PLpro yeast: inactive; HCV inhibitor: 13µM; HCMV inh: inactive

What do the screens show for `O=[N+]([O-])c1ccc(OCC(O)CN(C2CCCCC2)C2CCCCC2)cc1` (stereo not drawn)?
SARS PLpro yeast: inactive; Pf growth 48h: inconclusive; HCV inhibitor: inactive; Sm TGR block: inactive; HCMV inh: inactive; Pf growth 96h: inconclusive

How did Cc1cc2c(c(=O)o1)C1O[C@](c3ccsc3)(Cc3cc(C#N)ccc31)O2 do in these assays?
SARS PLpro yeast: inactive[6.58 µM]; Pf growth 48h: inconclusive; Sm TGR block: inconclusive; Pf growth 96h: inconclusive

How did O=C(COC(=O)Cc1ccc(S(=O)(=O)N2CCOCC2)s1)Nc1ccccc1Cl do in these assays?
SARS PLpro yeast: inactive; HCV inhibitor: inactive; HCMV inh: inactive

How did COc1ccc(NCC(=O)Nc2cccc(S(=O)(=O)N3CCCC3)c2)cc1Cl do in these assays?
SARS PLpro yeast: inactive; HCV inhibitor: 10µM; HCMV inh: inactive

Results for CCC1CCCCN1CCCNC(=O)CN1C(=O)COc2ccccc21 (stereo not drawn) ?
SARS PLpro yeast: inactive; Pf growth 48h: inactive; HCV inhibitor: inactive; Sm TGR block: inactive; HCMV inh: inactive; Pf growth 96h: inactive

What do the screens show for `O=C(NNc1nc(-c2ccccc2)cs1)c1ccco1`?
SARS PLpro yeast: inactive; Pf growth 48h: 11.7µM; HCV inhibitor: inconclusive; Sm TGR block: inactive; HCMV inh: inactive; Pf growth 96h: 1.47µM

Results for Cc1cc(C)cc(NC(=O)Cn2cc3c(n2)CCCCC3)c1 ?
SARS PLpro yeast: inactive; Sm TGR block: inactive; Pf growth 96h: inconclusive

Results for N#CC(C#N)=Cc1cc2ccccc2nc1N1CCOCC1 ?
SARS PLpro yeast: inactive; Pf growth 48h: inactive; HCV inhibitor: inactive; Sm TGR block: 7.08µM; HCMV inh: inactive; Pf growth 96h: inactive

Results for CCN(CC)CCCNC(=O)Cn1nc(C)n2c(cc3sccc32)c1=O ?
Sm TGR block: inactive; HCMV inh: inactive

Results for CCOc1ccc(NC(C)C(=O)N/N=C/c2ccc([N+](=O)[O-])cc2)cc1 (stereo not drawn) ?
SARS PLpro yeast: inactive; Pf growth 48h: inactive; Sm TGR block: inactive; Pf growth 96h: inactive

What do the screens show for `CCS(=O)(=O)Nc1cccc(C2=NN(C(=O)c3ccco3)C(c3ccco3)C2)c1` (stereo not drawn)?
SARS PLpro yeast: inactive; Pf growth 48h: inconclusive; HCV inhibitor: inactive; Sm TGR block: 50µM; HCMV inh: inactive; Pf growth 96h: inactive

Results for Cc1ccccc1CNC(=O)C(=O)NCC(c1ccco1)S(=O)(=O)c1ccc(F)cc1 (stereo not drawn) ?
Sm TGR block: 8.9µM; HCMV inh: inactive

What do the screens show for `O=C1C=C(c2ccc(O)cc2)C[C@@H](c2ccc(Cl)cc2)C1`?
SARS PLpro yeast: inactive; Pf growth 48h: 3.7µM; HCV inhibitor: inactive; Sm TGR block: inactive; HCMV inh: inactive; Pf growth 96h: 2.3µM

What do the screens show for `CCOc1ccc(-n2c(C)c(C(C)=O)c3cc(OCC(N)=O)ccc32)cc1`?
SARS PLpro yeast: inactive; Pf growth 48h: 13µM; HCV inhibitor: inactive; Sm TGR block: inactive; HCMV inh: inactive; Pf growth 96h: inactive

Results for O=c1c2ccccc2c(/C=N/c2ncn[nH]2)c(O)n1Cc1ccccc1 ?
SARS PLpro yeast: inactive; Pf growth 48h: inactive; HCV inhibitor: inconclusive; Sm TGR block: inactive; HCMV inh: -82!; Pf growth 96h: inconclusive

What do the screens show for `CCNS(=O)(=O)c1ccc(CCC(=O)NCCC2=CCCCC2)cc1`?
SARS PLpro yeast: inactive; Pf growth 48h: inactive; HCV inhibitor: inactive; Sm TGR block: inactive; HCMV inh: inactive; Pf growth 96h: inactive

How did CCCCCCSc1ccc([C@H]2N[C@@](Cc3ccccc3)(C(=O)OC)[C@H]3C(=O)N(C)C(=O)[C@@H]23)cc1 do in these assays?
SARS PLpro yeast: inactive; Pf growth 48h: 0.29µM; HCV inhibitor: inactive[8.37 µM]; Sm TGR block: inactive; HCMV inh: inactive; Pf growth 96h: inconclusive

How did CCOc1ccccc1OCC(=O)Nc1cccc(S(=O)(=O)N2CCCCCC2)c1 do in these assays?
SARS PLpro yeast: inactive; Pf growth 48h: inconclusive; HCV inhibitor: inconclusive; Sm TGR block: inactive; HCMV inh: inactive; Pf growth 96h: 13.1µM

What do the screens show for `COC(=O)CCCCCCCCCC[N+]1(C)CCCCC1`?
SARS PLpro yeast: inactive; Pf growth 48h: 3.7µM; HCV inhibitor: inactive; Sm TGR block: inactive; HCMV inh: inactive; Pf growth 96h: inactive
